Source: PubChem BioAssay
In the library only some 3.8% were active in any assay of this set; here they are far more common.
MT1-MMP txn act: MT1-MMP promoter transcription activation. AID 750. HT1080 MT1-MMP promoter luciferase reporter, luminescence, overnight; active compounds read high. 0.16% of 86,000 active. activation factor at 10 µM;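 active = activation factor of at least 2 for MT1-MMP transcription at 10 µM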
hDAT+cocaine: changed human dopamine transporter uptake under cocaine IC80; Q01959; LLC-PK1 hDAT cells, [14C]-dopamine uptake with cocaine IC80; actives deviate in either direction; B-score at 10 µM; 1.3% of 110,000 active;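 active = Z score or B-score, a plate-position-corrected score, falls beyond the plate's 99.7% confidence bounds, in either direction; inactive = both scores lie inside the 99.7% bounds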;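 note: scored against the spread of the other compound wells on the same plate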
Target sequence (Q01959 whole entry, looked up): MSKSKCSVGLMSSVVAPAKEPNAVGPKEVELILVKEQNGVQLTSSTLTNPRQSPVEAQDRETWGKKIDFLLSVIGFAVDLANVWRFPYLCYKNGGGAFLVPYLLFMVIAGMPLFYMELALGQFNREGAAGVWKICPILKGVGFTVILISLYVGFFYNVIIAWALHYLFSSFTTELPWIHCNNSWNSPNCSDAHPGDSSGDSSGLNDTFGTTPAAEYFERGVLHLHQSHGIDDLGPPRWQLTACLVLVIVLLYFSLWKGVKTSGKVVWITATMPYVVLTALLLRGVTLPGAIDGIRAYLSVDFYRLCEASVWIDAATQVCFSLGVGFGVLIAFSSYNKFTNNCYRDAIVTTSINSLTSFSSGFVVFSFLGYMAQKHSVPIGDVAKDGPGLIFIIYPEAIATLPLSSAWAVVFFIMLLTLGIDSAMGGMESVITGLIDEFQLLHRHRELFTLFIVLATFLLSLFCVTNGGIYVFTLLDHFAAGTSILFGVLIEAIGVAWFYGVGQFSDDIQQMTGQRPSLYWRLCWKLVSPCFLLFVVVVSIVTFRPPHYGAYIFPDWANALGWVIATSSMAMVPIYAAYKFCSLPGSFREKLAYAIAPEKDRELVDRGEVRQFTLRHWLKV
ERa coact pot: ER-alpha (human) coactivator binding potentiation | P03372 | TR-FRET ERalpha-LBD/SRC-Cy5 coactivator binding, 2 h; 100 = basal binding, no effect | coactivator binding (% of control), % at 25.6 µM | 1.3% of 86,000 active; in the data active = activity above about 200%;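 note: binding measured in presence of low estradiol as agonist stimulus; 0% = peptide alone without receptor and 100% = receptor with peptide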
ERa SRC1 inh: ER-alpha (human) coactivator binding inhibition. P03372. TR-FRET ER-alpha LBD / SRC-1 peptide, estradiol-bound. inhibition, % at 25.6 µM. 1.7% of 86,000 active; in the data active = inhibition above about 50%;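 note: 0% = receptor plus peptide control and 100% = peptide only without receptor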
ERb SRC1 inh: blocks coactivator binding to human estrogen receptor beta; Q92731; TR-FRET ER-beta LBD / SRC1-Cy5 peptide binding; receptor agonist-loaded with 1 µM estradiol; inhibition, % at 25.6 µM; 1.3% of 86,000 active;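 active = compounds whose percent inhibition of the receptor-coactivator binding signal exceeds about 50% in the single-dose screen, limit read from the data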;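 note: 0% = receptor plus peptide wells without compound and 100% = peptide-only wells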
An asterisk follows results filed as active; [ ] = remark or other dose.

How did Cc1ccccc1CSCC(=O)NC(=O)NCc1ccco1 do in these assays?
MT1-MMP txn act: 1.1; hDAT+cocaine: 1.4; ERa coact pot: 82; ERa SRC1 inh: 55*; ERb SRC1 inh: 40

How did COC(=O)C[C@H]1c2cc(F)cc(F)c2S(=O)(=O)N1C1CCN(Cc2ccccc2)CC1 do in these assays?
hDAT+cocaine: 0.084

How did Cc1nc2ccccc2c(=O)n1/N=C/c1c(O)ccc2oc3c(c12)CCCC3 do in these assays?
MT1-MMP txn act: 1; ERa coact pot: 95; ERa SRC1 inh: 80*; ERb SRC1 inh: 25

What do the screens show for `O=C(NC(Cc1ccccc1)c1ccc2c(c1)OCCCO2)c1ccccc1F` (stereo not drawn)?
hDAT+cocaine: 2.6*

How did COc1ccc(N=c2scc(-c3ccc(S(=O)(=O)N4CCOCC4)cc3)n2CCCO)cc1 do in these assays?
MT1-MMP txn act: 1.1; hDAT+cocaine: -0.042; ERa coact pot: 99; ERa SRC1 inh: -7; ERb SRC1 inh: -4

How did COC(=O)c1sccc1NC(=O)c1sccc1C do in these assays?
MT1-MMP txn act: 1; hDAT+cocaine: 0.3; ERa coact pot: 153; ERa SRC1 inh: -1; ERb SRC1 inh: 5

How did COc1ccc2c(c1)c(=O)oc1cc3oc(C)c(C)c3cc12 do in these assays?
MT1-MMP txn act: 1.4; ERa coact pot: 72; ERa SRC1 inh: 67*; ERb SRC1 inh: 57*

What do the screens show for `COC(=O)c1nn(-c2ccccc2)c(Sc2ccc(Br)cc2)c1/C=N/O`?
hDAT+cocaine: -0.94

What do the screens show for `COc1ccc(-c2ccc(C#N)c(SCC(=O)Nc3sc4c(c3C#N)CCC4)n2)cc1OC`?
MT1-MMP txn act: 1.3; hDAT+cocaine: -0.002; ERa coact pot: 150; ERa SRC1 inh: 84*[fluorescence artefact?]; ERb SRC1 inh: 65*[fluorescence artefact?]

What do the screens show for `NC1CCCCC1N=Cc1c(O)n(CCc2ccc(F)cc2)c(=O)[nH]c1=O` (stereo not drawn)?
MT1-MMP txn act: 1.1; hDAT+cocaine: -0.21; ERa coact pot: 46; ERa SRC1 inh: 72*[fluorescence artefact?]; ERb SRC1 inh: 35

What do the screens show for `Cc1nc(-c2ccc(NC(=O)C3CCCCC3)cc2)cs1`?
hDAT+cocaine: 0.11

How did CC1CCN(C(=O)C2c3ccccc3C(=O)N3CCc4ccccc4C23)CC1 (stereo not drawn) do in these assays?
MT1-MMP txn act: 1.3; hDAT+cocaine: 0.95; ERa coact pot: 623*[fluorescence artefact?]; ERa SRC1 inh: -1; ERb SRC1 inh: -4

How did CSc1nc2nccc(-c3ccc(-c4ccccc4)cc3)n2n1 do in these assays?
hDAT+cocaine: -0.64; ERa coact pot: 220*; ERa SRC1 inh: 40; ERb SRC1 inh: 13

Results for O=c1/c(=C/c2ccco2)sc2n1CN(c1ccccc1)CN=2 ?
MT1-MMP txn act: 1.1; hDAT+cocaine: -0.16; ERa coact pot: 112; ERa SRC1 inh: -6; ERb SRC1 inh: -15

Results for Cc1ccc(S(=O)(=O)N2CCC(=O)N(C(COCc3ccc(Cl)cc3)Cc3ccccc3)CC2)cc1 (stereo not drawn) ?
hDAT+cocaine: 1.3

Results for COc1ccc(N(CC(=O)Nc2ccc3c(c2)OCCO3)S(=O)(=O)c2c(C)noc2C)cc1 ?
MT1-MMP txn act: 1.3; ERa coact pot: 109; ERa SRC1 inh: -2; ERb SRC1 inh: 99*[fluorescence artefact?]

Results for CCOc1cc(/C=C2/C(=N)N3C=CSC3=NC2=O)ccc1OCCCOc1ccccc1C ?
MT1-MMP txn act: 1.1; hDAT+cocaine: -0.26; ERa coact pot: 79; ERa SRC1 inh: 38; ERb SRC1 inh: 33

How did N#C[C@H]1C2OC2c2ccccc2N1C(=O)c1ccccc1 (stereo partly drawn) do in these assays?
hDAT+cocaine: -0.98

What do the screens show for `CCOc1ccc(NC(=O)NC2CCOC(C)(C)C2)cc1` (stereo not drawn)?
MT1-MMP txn act: 1.1; hDAT+cocaine: -1.2; ERa coact pot: 111; ERa SRC1 inh: 2; ERb SRC1 inh: -7

Results for COc1cc(NC(=O)c2noc3c2CCC3)c(OC)cc1Cl ?
MT1-MMP txn act: 1.3; hDAT+cocaine: -0.67; ERa coact pot: 25; ERa SRC1 inh: 88*[fluorescence artefact?]; ERb SRC1 inh: 86*[fluorescence artefact?]

Results for O=C1CC(=C2c3ccccc3-c3ccccc32)C(=O)N1CCCCN1CCN(c2ccccc2)CC1 ?
MT1-MMP txn act: 1.2; hDAT+cocaine: 0.44; ERa coact pot: 103; ERa SRC1 inh: -6; ERb SRC1 inh: 5
